PubChem BioAssay AID1159580 (chemical genetic matrix, 2015)
Hit rate of the full screen: of about 5,500 compounds, about 2,000 (36%) were called active. Roughly 18% stayed inconclusive and do not appear here. Cut-off read from the data, not from the text of the source: active = normalized growth mostly below about 0.91 (no sharp cut-off); inconclusive = no clear call, values can overlap the other calls; inactive = mostly above about 0.92. This is one part of the list.

Assay: chemical genetic growth profiling, strain panel (AID 1159580);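 note: tested at 20 µM; growth read once vehicle control cultures reached saturation at 30 °C; 1 = growth at the plate median or of vehicle wells; lower values mean less growth of the strain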
Details: growth OD
[1] = S. cerevisiae deletion strains, locus YAL013W, strain DEP1, active compounds read low
[2] = S. cerevisiae deletion strains, locus YDR150W, strain NUM1, active compounds read low
[3] = S. cerevisiae deletion strains, locus YJR075W, strain HOC1, active compounds read low
[4] = S. cerevisiae deletion strains, locus YMR263W, strain SAP30, active compounds read low
[5] = S. cerevisiae deletion strains, locus YNL153C, strain GIM3, active compounds read low
[6] = S. cerevisiae deletion strains, locus YNL322C, strain KRE1, active compounds read low
[7] = S. cerevisiae deletion strains, locus YPL055C, strain LGE1, active compounds read low
[8] = S. cerevisiae deletion strains, locus YBR229C, strain ROT2, active compounds read low
[9] = S. cerevisiae deletion strains, locus YDL101C, strain DUN1, active compounds read low
[10] = S. cerevisiae deletion strains, locus YEL061C, strain CIN8, active compounds read low
[11] = S. cerevisiae deletion strains, locus YHR030C, strain SLT2, active compounds read low
[12] = S. cerevisiae deletion strains, locus YJR043C, strain POL32, active compounds read low
[13] = S. cerevisiae deletion strains, locus YLR039C, strain RIC1, active compounds read low
[14] = S. cerevisiae deletion strains, locus YLR262C, strain YPT6, active compounds read low

Measured: normalized growth

NC(=O)CCC(N)C(=O)O (stereo not given)
inactive: [1] 1.02 | S. cerevisiae deletion strains, locus YAL040C, strain CLN3, active compounds read low 0.998 | S. cerevisiae deletion strains, locus YCL061C, strain MRC1 (second series), active compounds read low 1 | [2] 0.999 | S. cerevisiae deletion strains, locus YDR363W, strain ESC2, active compounds read low 1.01 | S. cerevisiae deletion strains, locus YER002W, strain NOP16, active compounds read low 1.02 | S. cerevisiae deletion strains, locus YGR229C, strain SMI1, active compounds read low 1.04 | [3] 1.01 | [4] 0.997 | S. cerevisiae deletion strains, locus YNL128W, strain TEP1, active compounds read low 0.987 | [5] 0.99 | S. cerevisiae deletion strains, locus YNL175C, strain NOP13, active compounds read low 0.996 | S. cerevisiae deletion strains, locus YNL197C, strain WHI3, active compounds read low 0.997 | S. cerevisiae deletion strains, locus YNL224C, strain SQS1, active compounds read low 0.993 | [6] 1.01 | S. cerevisiae deletion strains, locus YOR083W, strain WHI5 (second series), active compounds read low 1.01 | [7] 1.03

BrC12CC3CC(CC(C3)C1)C2
inactive: [1] 1 | [8] 1.02 | [9] 1.01 | [2] 0.961 | [10] 1.01 | S. cerevisiae deletion strains, locus YGR078C, strain PAC10, active compounds read low 0.997 | [11] 1.05 | S. cerevisiae deletion strains, locus YHR087W, strain rtc3, active compounds read low 0.971 | [12] 1.02 | [3] 1.03 | S. cerevisiae deletion strains, locus YKL190W, strain CNB1, active compounds read low 1 | [13] 1.02 | S. cerevisiae deletion strains, locus YLR058C, strain SHM2 (second series), active compounds read low 1.02 | S. cerevisiae deletion strains, locus YLR085C, strain ARP6, active compounds read low 1.01 | [14] 1.02 | S. cerevisiae deletion strains, locus YML094W, strain GIM5, active compounds read low 0.997 | S. cerevisiae deletion strains, locus YMR219W, strain ESC1, active compounds read low 1 | [4] 0.975 | [5] 1.02 | S. cerevisiae deletion strains, locus YNL298W, strain CLA4 (second series), active compounds read low 0.996 | [6] 1.01 | S. cerevisiae deletion strains, locus YNR030W, strain Alg12, active compounds read low 0.999 | S. cerevisiae deletion strains, locus YOL006C, strain TOP1, active compounds read low 1.01 | [7] 1.03 | S. cerevisiae deletion strains, locus YPL241C, strain CIN2, active compounds read low 1 | S. cerevisiae deletion strains, locus YPR135W, strain CTF4, active compounds read low 0.99

CC1CC2C(C(O)CC3(C)C2CCC3(O)C(=O)COC(=O)CCC(=O)O)C2(C)C=CC(=O)C=C12 (stereo not given)
inactive: S. cerevisiae deletion strains, locus YBR021W, strain FUR4, active compounds read low 1.08 | [8] 1 | S. cerevisiae deletion strains, locus YCL029C, strain bik1, active compounds read low 0.97 | S. cerevisiae deletion strains, locus YDL035C, strain GPR1, active compounds read low 1.01 | S. cerevisiae deletion strains, locus YDL074C, strain BRE1, active compounds read low 1.01 | [9] 1.01 | S. cerevisiae deletion strains, locus YDL185W, strain tfp1, active compounds read low 0.959 | S. cerevisiae deletion strains, locus YDL192W, strain arf1, active compounds read low 0.982 | S. cerevisiae deletion strains, locus YDR101C, strain arx1, active compounds read low 0.993 | [2] 1 | S. cerevisiae deletion strains, locus YDR162C, strain NBP2, active compounds read low 1.02 | S. cerevisiae deletion strains, locus YDR318W, strain mcm21, active compounds read low 0.989 | S. cerevisiae deletion strains, locus YDR388W, active compounds read low 0.997 | S. cerevisiae deletion strains, locus YDR502C, strain sam2, active compounds read low 0.982 | [10] 1.01 | S. cerevisiae deletion strains, locus YER110C, active compounds read low 0.977 | S. cerevisiae deletion strains, locus YER155C, strain BEM2, active compounds read low 1.01 | S. cerevisiae deletion strains, locus YER167W, strain BCK2, active compounds read low 1.01 | S. cerevisiae deletion strains, locus YGL078C, strain dbp3, active compounds read low 0.984 | S. cerevisiae deletion strains, locus YGL086W, strain mad1, active compounds read low 1 | S. cerevisiae deletion strains, locus YGL248W, strain PDE1, active compounds read low 1.01 | S. cerevisiae deletion strains, locus YGR135W, strain pre9, active compounds read low 0.982 | S. cerevisiae deletion strains, locus YGR252W, strain gcn5, active compounds read low 0.992 | [11] 0.987 | S. cerevisiae deletion strains, locus YHR079C, strain IRE1 (second series), active compounds read low 0.979 | S. cerevisiae deletion strains, locus YHR094C, strain hxt1, active compounds read low 0.994 | S. cerevisiae deletion strains, locus YHR129C, strain ARP1, active compounds read low 0.999 | S. cerevisiae deletion strains, locus YHR200W, strain rpn10, active compounds read low 0.987 | S. cerevisiae deletion strains, locus YIL066C, strain RNR3, active compounds read low 1.03 | S. cerevisiae deletion strains, locus YIL073C, strain SPO22, active compounds read low 0.973 | S. cerevisiae deletion strains, locus YIL125W, strain kgd1, active compounds read low 0.983 | S. cerevisiae deletion strains, locus YIR030C, strain dcg1, active compounds read low 0.978 | S. cerevisiae deletion strains, locus YJL095W, strain BCK1, active compounds read low 1.05 | S. cerevisiae deletion strains, locus YJL134W, strain LCB3, active compounds read low 0.999 | S. cerevisiae deletion strains, locus YJL168C, strain set2, active compounds read low 0.979 | S. cerevisiae deletion strains, locus YJL187C, strain SWE1 (second series), active compounds read low 1.02 | [12] 1.04 | [3] 1 | S. cerevisiae deletion strains, locus YKL009W, strain mrt4, active compounds read low 0.97 | S. cerevisiae deletion strains, locus YKL068W, active compounds read low 0.968 | S. cerevisiae deletion strains, locus YKL085W, strain MDH1 (second series), active compounds read low 0.994 | S. cerevisiae deletion strains, locus YKL085W, strain MDH1, active compounds read low 0.994 | S. cerevisiae deletion strains, locus YKR001C, strain vps1, active compounds read low 0.984 | [13] 1.03 | S. cerevisiae deletion strains, locus YLR058C, strain SHM2, active compounds read low 0.999 | S. cerevisiae deletion strains, locus YLR102C, strain apc9, active compounds read low 0.991 | [14] 0.98 | S. cerevisiae deletion strains, locus YLR268W, strain sec22, active compounds read low 0.99 | S. cerevisiae deletion strains, locus YLR330W, strain CHS5, active compounds read low 0.987 | S. cerevisiae deletion strains, locus YLR342W, strain FKS1 (second series), active compounds read low 1.04 | S. cerevisiae deletion strains, locus YLR371W, strain rom2, active compounds read low 0.979 | S. cerevisiae deletion strains, locus YLR418C, strain cdc73, active compounds read low 1.02 | S. cerevisiae deletion strains, locus YML016C, strain PPZ1, active compounds read low 1.01 | S. cerevisiae deletion strains, locus YML032C, strain rad52, active compounds read low 1 | S. cerevisiae deletion strains, locus YML124C, strain tub3, active compounds read low 0.987 | S. cerevisiae deletion strains, locus YMR078C, strain ctf18, active compounds read low 0.979 | S. cerevisiae deletion strains, locus YMR223W, strain ubp8, active compounds read low 0.981 | [4] 1.02 | S. cerevisiae deletion strains, locus YMR307W, strain GAS1, active compounds read low 1.13 | S. cerevisiae deletion strains, locus YNL067W, strain RPL9B, active compounds read low 1.03 | [5] 1.03 | S. cerevisiae deletion strains, locus YNL233W, strain BNI4, active compounds read low 1.04 | S. cerevisiae deletion strains, locus YNL250W, strain rad50, active compounds read low 0.966 | S. cerevisiae deletion strains, locus YNL271C, strain bni1, active compounds read low 0.999 | S. cerevisiae deletion strains, locus YNL298W, strain CLA4, active compounds read low 0.993 | S. cerevisiae deletion strains, locus YNL307C, strain MCK1, active compounds read low 0.987 | [6] 1.01 | S. cerevisiae deletion strains, locus YNR052C, strain pop2, active compounds read low 0.982 | S. cerevisiae deletion strains, locus YOL012C, strain htz1 0.933 | S. cerevisiae deletion strains, locus YOL147C, strain pex11, active compounds read low 0.993 | S. cerevisiae deletion strains, locus YOR061W, strain CKA2, active compounds read low 1 | S. cerevisiae deletion strains, locus YOR069W, strain VPS5, active compounds read low 1 | S. cerevisiae deletion strains, locus YOR136W, strain idh2, active compounds read low 0.99 | S. cerevisiae deletion strains, locus YOR144C, strain elg1, active compounds read low 1 | S. cerevisiae deletion strains, locus YOR184W, strain ser1, active compounds read low 1.01 | S. cerevisiae deletion strains, locus YOR316C, strain cot1, active compounds read low 1 | S. cerevisiae deletion strains, locus YPR119W, strain clb2, active compounds read low 0.986 | S. cerevisiae deletion strains, locus YPR141C, strain kar3, active compounds read low 0.972 | S. cerevisiae deletion strains, locus YPR163C, strain tif3, active compounds read low 0.985 | S. cerevisiae deletion strains, locus YPR167C, strain met16, active compounds read low 0.969 | S. cerevisiae deletion strains, strain wtn01, active compounds read low 0.995 | S. cerevisiae strains, strain wild type, active compounds read low 1.01
